Calls of active or inactive are those of the source.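 Rule for the calls, unless noted: active = inhibition above 20% together with a positive visual image hit; inconclusive = visual image hit but inhibition not above 20%; inactive = no visual image hit.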
Columns and labels:
[1] = inhibitors of TNFa-induced NFkB p65 translocation, primary screen, imaging, HUVEC, MLSMR starter and 10KST1 sets (AID 438); settings: HUVEC TNFa-induced p65 nuclear translocation; cell count: measured here: nuclei count (cytotoxicity indicator), at 2.08 µM; inhibition: at 2 µM, stronger effect = higher value, 0% TNFa-plus-vehicle, 100% no-TNFa wells;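 note: compound added about 3h40 before a 20 min TNFalpha stimulation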;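 for inhibition: signal is the nuclear over cytoplasmic p65 intensity ratio per well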
[2] = inhibitors of mutant huntingtin aggregation, primary screen, imaging, exon1htt(103Q)mCFP cells, high-content imaging (AID 483;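 active = visual image review flags a hit and inhibition of aggregation exceeds 20%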;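 note: compound exposure lasted 3 days before fixation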;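 for nuclei count: percent of the per-plate median nuclei count of sample wells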); settings: exon1htt(103Q)mCFP cell line, aggregate imaging, at 2 µM; inhibition of aggregation: stronger effect = higher value; nuclei count: measured here: cell count, toxicity
[3] = inhibitors of E-selectin induction by TNFa, primary screen, imaging, HUVEC, immunofluorescence, MLSMR starter and 10KST1 sets (AID 487;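 active = visually confirmed hit in the image check and inhibition above 20%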;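 for inhibition: signal is fraction of cell area covered by stained E-selectin grains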;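 for nuclei count: 100% = median nuclei count of all wells on the same plate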); settings: HUVEC TNFalpha-induced E-selectin immunofluorescence imaging, at 2 µM; inhibition: stronger effect = higher value; nuclei count: measured here: cell number, toxicity
[4] = target: Voltage-gated potassium channel subunit beta-2 (Rattus norvegicus) (UniProt P62483); experiment: KvBeta enzyme negative modulators, primary screen, biochemical, NADPH fluorescence (AID 622;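 active = fluorescence slope higher than the sample average by over 3 SD, cut at about -0.22 in these data, passing the limit was not always enough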;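 note: slope of raw intensity against log time taken from 70 to 1610 s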); settings: recombinant KvBeta, 4-cyanobenzaldehyde reduction, at 10 µM, stronger effect = higher value
Voltage-gated potassium channel subunit beta-2 (Rattus norvegicus), sequence (P62483 whole entry, looked up): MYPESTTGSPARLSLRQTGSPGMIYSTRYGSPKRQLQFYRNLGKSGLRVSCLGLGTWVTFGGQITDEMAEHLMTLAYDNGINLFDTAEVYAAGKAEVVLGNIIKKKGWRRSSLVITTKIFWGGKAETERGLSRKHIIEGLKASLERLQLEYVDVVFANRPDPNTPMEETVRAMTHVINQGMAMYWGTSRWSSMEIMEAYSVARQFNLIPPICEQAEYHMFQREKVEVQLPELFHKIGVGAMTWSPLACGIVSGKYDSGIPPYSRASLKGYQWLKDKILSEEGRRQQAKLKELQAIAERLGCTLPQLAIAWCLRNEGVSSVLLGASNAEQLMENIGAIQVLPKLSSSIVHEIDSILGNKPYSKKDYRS

[5] = target: Voltage-gated potassium channel subunit beta-2 (Rattus norvegicus) (UniProt P62483); experiment: KvBeta positive modulators, primary screen, biochemical, NADPH fluorescence (AID 623;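 active = NADPH fluorescence slope more negative than the mean of all samples by about 3 SD, 99.7% confidence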;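 note: fluorescence intensity change per second fitted from 20 to 320 s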); settings: Recombinant KvBeta, NADPH fluorescence decrease slope, 10 min; at 10 µM; stronger effect = lower value
[6] = target: Alpha-2C adrenergic receptor (Homo sapiens) (UniProt P18825); experiment: modulators of alpha2C/GIRK thallium flux, primary screen, cell-based, HEK293 alpha2C/GIRK1/2 (AID 624;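 active = fluorescence slope after compound addition differing from the mean of all screened samples at 99.7% confidence, in either direction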;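 note: slope of fluorescence ratio to pre-addition baseline per second over 15 to 24 s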); settings: thallium flux BTC fluorescence, at 10 µM, actives lie on both sides
Alpha-2C adrenergic receptor (Homo sapiens), sequence (P18825 whole entry, looked up): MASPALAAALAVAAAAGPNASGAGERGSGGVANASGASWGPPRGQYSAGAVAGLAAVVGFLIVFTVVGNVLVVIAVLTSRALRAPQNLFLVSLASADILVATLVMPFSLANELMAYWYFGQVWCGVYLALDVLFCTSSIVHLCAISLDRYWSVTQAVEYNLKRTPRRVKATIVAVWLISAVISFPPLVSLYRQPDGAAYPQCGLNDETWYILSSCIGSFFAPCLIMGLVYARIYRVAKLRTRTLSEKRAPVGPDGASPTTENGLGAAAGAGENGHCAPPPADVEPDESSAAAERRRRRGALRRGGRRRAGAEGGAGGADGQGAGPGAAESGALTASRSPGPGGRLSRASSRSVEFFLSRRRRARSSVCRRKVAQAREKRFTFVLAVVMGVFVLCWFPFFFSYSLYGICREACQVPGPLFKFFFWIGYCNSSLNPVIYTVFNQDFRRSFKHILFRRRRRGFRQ

[7] = inhibitors of Sendai virus-induced IRF3 signaling, primary screen, TLR/RLR signaling modifier project, cell-based, Sendai virus stimulus, luciferase, 10K MLSCN set (AID 602276;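 active = inhibition at or above 50% at 10 µM; inactive = inhibition below 50%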;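 note: firefly luciferase from ISG56 promoter only with Renilla not read in this screen; 0% = Sendai virus plus DMSO and 100% = medium plus DMSO without virus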); settings: HEK293 RL24 IRF3 luciferase reporter, at 10 µM, stronger effect = higher value
[8] = inhibitors of poly I:C-induced TLR3 signaling, primary screen, cell-based, poly I:C stimulus, luciferase, 10K MLSCN set (AID 602277;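 active = inhibition of the reporter signal at or above 50%; inactive = inhibition below 50%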); settings: HEK293-TLR3 RL24 IRF3 luciferase reporter, at 10 µM, stronger effect = higher value

Structure (SMILES)	cell count [1]	inhibition [1]	inhibition of aggregation [2]	nuclei count [2]	inhibition [3]	nuclei count [3]	fluorescence slope [4]	NADPH fluorescence slope [5]	slope [6]	inhibition [7]	inhibition [8]
Cn1c(SCC(=O)c2ccc(-c3ccccc3)cc2)nnc1-c1ccco1	248	4.3% (inactive)	5.3% (inactive)	67.6%	-7.1% (inactive)	118%	-0.516 (inactive)	-5.4e-05 (inactive)	0.0027 (inactive)	3.76% (inactive)	1.41% (inactive)
CCOC(=O)Cc1csc(NC(=O)CSc2nnc(C(C)C)n2CC)n1	812	-6.2% (inactive)	13.4% (inactive)	89.5%	-33.7% (inactive)	119%	-0.317 (inactive)	1.9e-05 (inactive)	0.00691 (inactive)	18.4% (inactive)	21.8% (inactive)
COc1cc(N=c2ssnc2Cl)cc(OC)c1	148	-7.4% (inactive)	0.8% (inactive)	74.7%	4.2% (inactive)	82.2%	-0.557 (inactive)	-8.9e-05 (inactive)	0.0056 (inactive)	-6.83% (inactive)	8.97% (inactive)
COc1ccc(C2(C(=O)Nc3cc(C)on3)CCOCC2)cc1	312	0.4% (inactive)	10.1% (inactive)	108%	-51.8% (inactive)	134%	-0.388 (inactive)	-4.8e-05 (inactive)	0.00489 (inactive)	13.8% (inactive)	5.89% (inactive)
Cc1sc2nc(SCC(=O)NCCO)n(C)c(=O)c2c1C	368	4.3% (inactive)	12.1% (inactive)	109%	4.8% (inactive)	112%	-0.343 (inactive)	-5.2e-05 (inactive)	0.00646 (inactive)	5.26% (inactive)	26% (inactive)
COCCn1c(=O)[nH]c2cc(C(=O)N3CCN(Cc4ccc5c(c4)OCO5)CC3)ccc2c1=O	742	-1.6% (inactive)	-2% (inactive)	122%	-20.8% (inactive)	115%	-0.643 (inactive)	-1.6e-05 (inactive)	0.00392 (inactive)	2.81% (inactive)	-1.78% (inactive)
CCOC(=O)N1CCC(NC(=O)C2CCCN(C(=O)c3cc4sccc4n3C)C2)CC1 (centres undefined)	762	-5.8% (inactive)	-4.7% (inactive)	127%	-71.5% (inactive)	123%	-0.556 (inactive)	-4.1e-05 (inactive)	0.00546 (inactive)	2.87% (inactive)	25.3% (inactive)
CCOc1ccc(S(=O)(=O)Nc2ccc(Cl)cn2)c(C)c1C	536	-35.7% (inactive)	20.2% (inactive)	87.4%	-43.3% (inactive)	101%	-0.475 (inactive)	-3e-05 (inactive)	0.00637 (inactive)	4.93% (inactive)	26.8% (inactive)
O=C(COc1ccccc1)Nc1ccccc1N1CCN(c2ccccc2)CC1	672	10.8% (inactive)	-7.4% (inactive)	84.2%	-71.5% (inactive)	110%	-0.609 (inactive)	-3.5e-05 (inactive)	0.00412 (inactive)	16.7% (inactive)	3.18% (inactive)

— PubChem BioAssay
